Test results published in PubChem BioAssay (NCATS).
Results filed as inconclusive are left out. The source made the active and inactive calls. Unless noted, calls follow the shape of the dose curve; as a rule, active = well fitted curve in the direction sought with a large enough effect; inconclusive = small, poorly fitted or top-dose-only effect, or another doubt; inactive = no such curve, though single readings can be large; an effect the other way counts as inactive or inconclusive.

Legend:
[1] = qHTS to identify inhibitors of the type 1 interferon - major histocompatibility complex class I in skeletal muscle: primary screen against the NCATS Pharmaceutical Collection (AID 1347407);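 also: luminescence of HiBiT knocked into endogenous HLA-B as interferon-induced MHC class I level; % is scaled to controls: 0 for no effect and ±100 for the full control effect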
Method in brief: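 HLA-B HiBiT myoblasts, dexamethasone-free growth medium + 4 ng/ml IFN-b; compounds pinned 1 h after seeding, […] from 46 uM; 24 h, 37 C, 5% CO2; lytic HiBiT detection, 10 min RT, luminescence.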

[2] = molecular target: Protein phosphatase 1D (Homo sapiens) (UniProt O15297); test: RapidFire Mass Spectrometry qHTS Assay for Modulators of WT P53-Induced Phosphatase 1 (WIP1) (AID 1347424);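 also: amount of dephosphorylated VEPPL-S-QETFS peptide product formed by WIP1; series mostly up to about 63 µM; plate controls were DMSO wells for no effect and GSK830371 inhibitor control at 10 µM for full effect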
Chain of Protein phosphatase 1D (Homo sapiens) (O15297 whole entry, looked up): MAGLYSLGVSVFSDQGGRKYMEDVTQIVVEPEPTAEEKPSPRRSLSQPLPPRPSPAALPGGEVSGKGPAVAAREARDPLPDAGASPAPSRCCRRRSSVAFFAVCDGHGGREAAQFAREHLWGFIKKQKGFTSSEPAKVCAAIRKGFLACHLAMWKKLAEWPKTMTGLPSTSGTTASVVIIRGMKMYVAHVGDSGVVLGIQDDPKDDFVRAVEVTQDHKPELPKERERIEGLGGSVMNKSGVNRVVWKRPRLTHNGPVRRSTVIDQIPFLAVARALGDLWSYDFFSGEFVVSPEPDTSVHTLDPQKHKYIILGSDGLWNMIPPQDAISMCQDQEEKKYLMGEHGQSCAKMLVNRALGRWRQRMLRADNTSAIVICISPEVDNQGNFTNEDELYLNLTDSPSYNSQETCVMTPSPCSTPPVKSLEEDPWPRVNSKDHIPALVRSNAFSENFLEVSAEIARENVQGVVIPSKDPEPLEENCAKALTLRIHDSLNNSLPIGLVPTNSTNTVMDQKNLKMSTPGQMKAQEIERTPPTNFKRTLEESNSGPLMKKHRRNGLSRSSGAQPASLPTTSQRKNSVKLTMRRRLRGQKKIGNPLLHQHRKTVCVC
Method in brief: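 WIP1 (10 nM final) was preincubated 1 h at room temperature with compounds in Tris-HCl pH 7.5, 30 mM MgCl2, TCEP, EGTA, BSA; 2 uM VEPPL-pS-QETFS phosphopeptide was added for 5 min, quenched with formic acid, and dephosphorylated product quantified by RapidFire MS.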

[3] = molecular target: Protein phosphatase 1D (Homo sapiens) (UniProt O15297); test: Rhodamine-PBP qHTS Assay for Modulators of WT P53-Induced Phosphatase 1 (WIP1) (AID 1347425); also: % of control where 0% means no effect
Method in brief: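 Read-out: Rhodamine-PBP fluorescence (ex 525/em 598 nm) for released Pi, read each minute for 11 min after adding 10 uM VEPPL-pS-QETFS; signal taken as f1 minus pre-substrate f0. Enzyme 5 nM WIP1 with 1 hr room-temperature compound preincubation.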

[4] = Primary qHTS for inhibitors of La Crosse Virus (LACV) - induced cell death in SH-SY5Y cells (AID 1508616);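 also: top concentration of the series differs between compounds; 0% = infected DMSO wells and 100% = uninfected DMSO wells; higher means more rescue of cells from virus-induced death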
Method in brief: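 Luminescent ATP readout (ATPLite 1step, 5 min room temperature) measured rescue from LACV-induced death after 6 days of infection at 0.01 MOI; normalized to infected DMSO wells and uninfected DMSO wells.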

[5] = molecular target: Calcium and integrin-binding protein 1 (Homo sapiens) (UniProt Q99828); test: Primary qHTS for Identification of Calcium Integrin Binding Protein 1 (CIB1) Competitor (AID 1508620);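 also: GST tagged CIB1 binding a fluorescein labelled alphaIIb integrin peptide tracer; top concentration of the series differs between compounds; % is scaled to controls: 0 for no effect and ±100 for the full control effect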
Chain of Calcium and integrin-binding protein 1 (Homo sapiens) (Q99828 whole entry, looked up): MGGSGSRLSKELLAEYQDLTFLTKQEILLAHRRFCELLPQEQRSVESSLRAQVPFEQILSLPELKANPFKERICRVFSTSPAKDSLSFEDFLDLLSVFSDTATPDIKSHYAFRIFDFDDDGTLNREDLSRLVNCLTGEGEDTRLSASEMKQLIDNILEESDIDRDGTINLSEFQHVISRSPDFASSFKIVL
Method in brief: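 Fluorescence polarization competition: CIB1-GST (1 uM final) preincubated with compound 15 min at room temperature, then FITC-labeled alphaIIb peptide (100 nM final) added for another 15 min. Polarization read at Ex 480/Em 540.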

[6] = Primary qHTS for small molecule stabilizers of the endoplasmic reticulum resident proteome: Secreted ER Calcium Modulated Protein (SERCaMP) assay (AID 1508630); also: % is scaled to controls: 0 for no effect and ±100 for the full control effect
Method in brief: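 GLuc-SERCaMP-expressing SH-SY5Y cells, pretreated 16 h with compound, are challenged with thapsigargin to empty ER calcium stores; after 4 h, coelenterazine is added directly to the medium and luminescence is imaged.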

[7] = A High-Content qHTS Against Drug Library for the Identification of Small Molecules that Inhibit DYT1 Early Onset Primary Dystonia-Associated Cell Pathology (AID 1645839; calls by dose curve; also: series mostly up to about 46 µM)
Method in brief: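 Readout: %pathology, the punctate EGFP-TorsinA distribution from imaging, as the primary channel and cell count as the toxicity counterscreen. HEK293 Flp-In cells expressing delE TorsinA were induced with tetracycline and treated with compound for 48 h.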

[8] = molecular target: Cytochrome P450 2D6 (Homo sapiens) (UniProt P10635); test: Cytochrome P450 family 2 subfamily D member 6 (CYP2D6) small molecule antagonists: luciferase biochemical (cell-free) qHTS assay (AID 1645840; active = well fitted curve in the direction sought with a large enough effect in the repeat runs; an effect the other way counts as inactive or inconclusive; also: series mostly up to about 57 µM; % is scaled to controls: 0 for no effect and ±100 for the full control effect; nearly all actives have a fitted effect of over 55% in size)
Chain of Cytochrome P450 2D6 (Homo sapiens) (P10635 whole entry, looked up): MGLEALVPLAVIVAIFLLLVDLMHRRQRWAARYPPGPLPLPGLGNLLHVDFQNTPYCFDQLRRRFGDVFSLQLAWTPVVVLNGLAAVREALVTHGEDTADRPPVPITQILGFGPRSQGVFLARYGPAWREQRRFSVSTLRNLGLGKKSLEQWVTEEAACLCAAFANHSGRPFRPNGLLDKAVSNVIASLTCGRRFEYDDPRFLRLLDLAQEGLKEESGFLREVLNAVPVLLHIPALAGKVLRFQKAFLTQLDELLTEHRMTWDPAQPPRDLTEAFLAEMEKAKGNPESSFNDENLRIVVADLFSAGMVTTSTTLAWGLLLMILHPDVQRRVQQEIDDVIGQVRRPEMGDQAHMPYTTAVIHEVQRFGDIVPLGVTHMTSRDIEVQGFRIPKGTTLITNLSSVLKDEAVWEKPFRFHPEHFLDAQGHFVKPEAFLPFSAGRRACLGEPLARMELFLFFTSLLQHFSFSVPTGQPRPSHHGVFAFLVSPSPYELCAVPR
Method in brief: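 P450-Glo luminescent screen: recombinant CYP2D6 enzyme–proluciferin substrate mix preincubated with compound 10 min at room temperature, then NADPH regeneration added for 1 h at room temperature. Detection reagent added for 20 min; luciferin light read as relative luminescence units.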

[9] = molecular target: Cytochrome P450 3A4 (Homo sapiens) (UniProt P08684); test: Cytochrome P450 family 3 subfamily A member 4 (CYP3A4) small molecule antagonists: luciferase qHTS assay (AID 1645841; active = well fitted curve in the direction sought with a large enough effect in the repeat runs; an effect the other way counts as inactive or inconclusive; also: nearly all actives have a fitted effect of over 45% in size)
Chain of Cytochrome P450 3A4 (Homo sapiens) (P08684 whole entry, looked up): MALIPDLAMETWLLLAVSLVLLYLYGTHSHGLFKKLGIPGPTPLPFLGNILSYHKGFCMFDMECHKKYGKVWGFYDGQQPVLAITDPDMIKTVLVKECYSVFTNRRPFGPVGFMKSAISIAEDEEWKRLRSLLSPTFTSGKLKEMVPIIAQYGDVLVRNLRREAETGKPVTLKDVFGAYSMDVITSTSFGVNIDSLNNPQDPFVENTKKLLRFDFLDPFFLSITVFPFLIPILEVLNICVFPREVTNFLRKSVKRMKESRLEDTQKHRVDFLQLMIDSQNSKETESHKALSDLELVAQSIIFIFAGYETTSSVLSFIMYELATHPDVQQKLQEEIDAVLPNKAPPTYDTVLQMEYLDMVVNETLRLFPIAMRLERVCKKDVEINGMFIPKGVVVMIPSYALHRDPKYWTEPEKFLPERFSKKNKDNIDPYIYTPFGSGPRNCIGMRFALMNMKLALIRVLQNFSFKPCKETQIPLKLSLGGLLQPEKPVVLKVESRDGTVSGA
Method in brief: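 P450-Glo CYP3A4 enzyme with proluciferin substrate was preincubated with DMSO-dissolved compounds for 10 min at room temperature. NADPH regeneration solution started a 1 h reaction. Detection reagent stopped it, and luminescence was read after 20 min.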

CC(=O)OC[C@H]1O[C@@](COC(C)=O)(O[C@H]2O[C@H](COC(C)=O)[C@@H](OC(C)=O)[C@H](OC(C)=O)[C@H]2OC(C)=O)[C@@H](OC(C)=O)[C@@H]1OC(C)=O
inactive: outcome [1] | outcome [2] | outcome [3] | outcome [4] | outcome [5] | outcome [6] | Potency [7] | Potency [8]

Cc1c(NC(C)C)c(=O)n(-c2ccccc2)n1C
inactive: outcome [1] | outcome [2] | outcome [3] | outcome [4] | outcome [5] | Potency [7]

NC(=O)CCCCC1CCSS1 (stereo unspecified)
inactive: outcome [1] | outcome [2] | outcome [3] | outcome [4] | outcome [5] | Potency [7] | Potency [8]

CC(=O)N(CC(O)CN(C(C)=O)c1c(I)c(C(=O)NCC(O)CO)c(I)c(C(=O)NCC(O)CO)c1I)c1c(I)c(C(=O)NCC(O)CO)c(I)c(C(=O)NCC(O)CO)c1I (stereo unspecified)
inactive: outcome [1] | outcome [2] | outcome [3] | outcome [4] | outcome [5] | outcome [6] | Potency [7] | Potency [8] | outcome [9]

NC(=O)CC[C@@H](N)C(=O)O
inactive: outcome [1] | outcome [2] | outcome [3] | outcome [4] | outcome [5] | Potency [7]

CCCCCCCCCCCCCCCCCCO
inactive: outcome [1] | outcome [2] | outcome [3] | outcome [4] | outcome [5] | Potency [7] | Potency [8]

CC(=O)[C@@]1(O)CC[C@H]2[C@@H]3C[C@H](C)C4=CC(=O)C=C[C@]4(C)[C@@]3(F)[C@@H](O)C[C@@]21C
inactive: outcome [1] | outcome [2] | outcome [3] | outcome [4] | outcome [5] | outcome [6] | Potency [7] | Potency [8]

O=C(O)c1cc(=O)c2ccccc2o1
inactive: outcome [1] | outcome [2] | outcome [3] | outcome [4] | outcome [5] | outcome [6] | Potency [8] | outcome [9]

CCOC(=O)[C@H](CCc1ccccc1)N[C@@H](C)C(=O)N1Cc2cc(OC)c(OC)cc2C[C@H]1C(=O)O
inactive: outcome [1] | outcome [2] | outcome [3] | outcome [4] | outcome [5] | outcome [6] | Potency [7] | Potency [8]

Cc1cc(O)cc(C)c1Cl
inactive: outcome [1] | outcome [2] | outcome [3] | outcome [4] | outcome [5] | outcome [6] | Potency [7] | Potency [8]

O=C(O)c1ccc[n+]([O-])c1
inactive: outcome [1] | outcome [2] | outcome [3] | outcome [4] | outcome [5] | outcome [6] | Potency [7] | Potency [8]

CO[C@@]1(NC(=O)C(C(=O)O)c2ccc(O)cc2)C(=O)N2C(C(=O)O)=C(CSc3nnnn3C)CO[C@@H]21 (stereo partly specified)
inactive: outcome [1] | outcome [2] | outcome [3] | outcome [4] | outcome [5] | Potency [7]

NS(=O)(=O)c1cc(C2(O)NC(=O)c3ccccc32)ccc1Cl (stereo unspecified)
inactive: outcome [1] | outcome [2] | outcome [3] | outcome [4] | outcome [5] | Potency [7]

COc1ccccc1Oc1c(NS(=O)(=O)c2ccc(C(C)(C)C)cc2)nc(-c2ncccn2)nc1OCCO
inactive: outcome [1] | outcome [2] | outcome [3] | outcome [4] | outcome [5] | outcome [6] | Potency [8]

CCCCCCCC(=O)OCC(COC(=O)CCCCCCC)OC(=O)CCCCCCC
inactive: outcome [1] | outcome [2] | outcome [3] | outcome [4] | outcome [5] | outcome [6] | Potency [7] | Potency [8]

CC1CCc2cc(F)cc3c(=O)c(C(=O)O)cn1c23 (stereo unspecified)
inactive: outcome [1] | outcome [2] | outcome [3] | outcome [4] | outcome [5] | outcome [6] | % pathology change, negative = correction [7] -13.4% [at 9.22 µM] | Potency [8]

COc1ccccc1OC(=O)Oc1ccccc1OC
inactive: outcome [1] | outcome [2] | outcome [3] | outcome [4] | outcome [5] | outcome [6] | Potency [7] | Potency [8]

CC[C@H](C)[C@H](N)C(=O)O
inactive: outcome [1] | outcome [2] | outcome [3] | outcome [4] | outcome [5] | outcome [6] | Potency [7] | Potency [8]

CC(O)CCCCn1c(=O)c2c(ncn2C)n(C)c1=O (stereo unspecified)
inactive: outcome [1] | outcome [2] | outcome [3] | outcome [4] | outcome [5] | Potency [7]

Cc1c(N(C)C)c(=O)n(-c2ccccc2)n1C
inactive: outcome [1] | outcome [2] | outcome [3] | outcome [4] | outcome [5] | outcome [6] | Potency [7] | Potency [8]

CCN(CC)CC1CCCCN1CC(=O)N1c2ccccc2C(=O)Nc2cccnc21 (stereo unspecified)
inactive: outcome [1] | outcome [2] | outcome [3] | outcome [4] | outcome [5] | outcome [6] | Potency [7] | Potency [8] | outcome [9]

CCN[C@H]1CN(CCCOC)S(=O)(=O)c2sc(S(N)(=O)=O)cc21
inactive: outcome [1] | outcome [2] | outcome [3] | outcome [4] | outcome [5] | Potency [7]

CCCCCCCC(=O)OCC(O)CO (stereo unspecified)
inactive: outcome [1] | outcome [2] | outcome [3] | outcome [4] | outcome [5] | outcome [6] | Potency [7] | Potency [8]

O=C(O)CCCc1ccccc1
inactive: outcome [1] | outcome [2] | outcome [3] | outcome [4] | outcome [6] | Potency [7]

O=C1CC[C@@H](C(=O)O)N1
inactive: outcome [1] | outcome [2] | outcome [3] | outcome [4] | outcome [6] | Potency [7] | Potency [8]

COC(=O)c1ccc(O)cc1
inactive: outcome [1] | outcome [2] | outcome [3] | outcome [4] | outcome [6] | Potency [7] | Potency [8]

Nc1ccc(C(=O)Oc2ccccc2)c(O)c1
inactive: outcome [1] | outcome [2] | outcome [3] | outcome [4] | outcome [6] | Potency [7] | Potency [8]

CCS(=O)(=O)CCn1c([N+](=O)[O-])cnc1C
inactive: outcome [1] | outcome [2] | outcome [3] | outcome [4] | outcome [6] | Potency [7]

NC(=O)NS(=O)(=O)c1ccc(N)cc1
inactive: outcome [1] | outcome [2] | outcome [3] | outcome [4] | outcome [5] | Potency [7] | Potency [8]
